This passage reports Potency and outcome results from PubChem BioAssay (Tox21).

Each structure is given as a SMILES string. Results filed as inconclusive are left out. The source made the active and inactive calls. Unless noted, calls follow the shape of the dose curve; as a rule, active = well fitted curve in the direction sought with a large enough effect in the repeat runs; inconclusive = weak or mixed curves; inactive = no such curve, though single readings can be large; an effect the other way counts as inactive or inconclusive.

The target in experiment [1] is Thyrotropin receptor (Homo sapiens) (UniProt P16473). Nature of the experiment: qHTS assay to identify small molecule agonists of the thyroid stimulating hormone receptor (TSHR) signaling pathway (AID 1224843; calls by dose curve; also: nearly all actives have a fitted effect of over 45% in size). Particulars: TSHR-HEK293 cells, cAMP HTRF, agonist mode, 30 min; series mostly up to 92.4 µM. An outline of the steps:
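Screening of the Tox21 10K collection used HEK293 cells engineered with TSHR at 800 cells per well. After a 30-min room-temperature compound exposure, HTRF cAMP reagents were added and fluorescence recorded 1 h later.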
(In general: In qHTS, concentration-response curves come from the screen itself.)

The nature of experiment [2]: qHTS assay to identify small molecule agonists of the hypoxia (HIF-1) signaling pathway - cell viability counter screen (AID 1224844; calls by dose curve; also: nearly all actives have a fitted effect of over 50% in size). Particulars: HRE-bla ME-180 viability, CellTiter-Glo luminescence, 17 h; series mostly up to 76.8 µM. An outline of the steps: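 HRE-bla ME-180 cells, 2,000/well in 0.5% dialyzed FBS medium, treated 17 h at 37C with compounds. Viability read in the same wells as the bla reporter, by CellTiter-Glo luminescence after 30 min at room temperature.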

Experiment [3] is described as follows: qHTS assay to identify small molecule agonists of the hypoxia (HIF-1) signaling pathway (AID 1224846; active = well fitted activation curve with a large enough effect in the signal ratio in the repeat runs, not every such curve was filed as active; the % refers to the signal ratio). Particulars: HRE-bla ME-180 cells, beta-lactamase ratio, 17 h; series mostly up to 76.8 µM. The method, boiled down: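 HRE-bla ME-180 beta-lactamase reporter cells in medium with 0.5% dialyzed FBS, pre-incubated 5 h then exposed to compounds 17 h at 37C, 5% CO2; reporter induction read with CCF4-AM FRET substrate.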

Experiment [4] is described as follows: qHTS assay to identify small molecule agonists of H2AX - cell viability counter screen (AID 1224847; calls by dose curve;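 also: wild-type CHO-K1 cells; top concentration of the series differs between compounds; nearly all actives have a fitted effect of over 30% in size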). Particulars: CHO-K1 viability, CellTiter-Glo luminescence, 3 h; series mostly up to 154 µM. An outline of the steps:
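Cells plated first: CHO-K1, 1000 per well in 10% FBS medium, incubated overnight at 37C. Then 15-point compound titration added (final DMSO 0.76%) for 3 hr. Finally CellTiter-Glo added and luminescence read.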

Experiment [5] is described as follows: qHTS RealTime-Glo MT Cell Viability Assay in HepG2 cells - 24 hour (AID 1224867). Also: nearly all actives have a fitted effect of over 50% in size. Particulars: RealTime-Glo luminescence; series mostly up to 76.8 µM. An outline of the steps: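 Real-time, nonlytic viability: 600 HepG2 cells/well mixed with NanoLuc enzyme plus prosubstrate; 5 h settle, compound (DMSO) added by pintool; luminescence monitored over 40 h at 37 C.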

Experiment [6] can be described thus: qHTS RealTime-Glo MT Cell Viability Assay in HEK293 cells - 32 hour (AID 1224868). Also: nearly all actives have a fitted effect of over 50% in size. Also: potency is read from the fitted curve at half-maximal effect. As to conditions: RealTime-Glo luminescence; series mostly up to 76.8 µM. The method, boiled down:
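Cells + reagent dispensed (600 cells/well, HEK293) → 5 h at 37 C/5% CO2 → 23 nL compound in DMSO pinned → 40 h at 37 C → luminescence read at 0, 8, 16, 24, 32, 40 h.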

Experiment [7] in a line: A CellTox Green Cytotoxicity Assay to monitor cytotoxicity in HEK293 cells - 0 hour (AID 1224869). Also: nearly all actives have a fitted effect of over 50% in size. Particulars: CellTox Green fluorescence; series mostly up to 76.8 µM. An outline of the steps:
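HEK293 cells, 600/well, were preincubated 5 hours and then exposed to compounds at 37 C for up to 40 hours. A cell-impermeant cyanine dye staining dead-cell DNA was read by fluorescence at 0, 8, 16, 24, 32 and 40 h time points.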

Experiment [8] in a line: qHTS assay to identify small molecule agonists of H2AX (AID 1224845; active = well fitted activation curve with a large enough effect in the signal ratio in the repeat runs, not every such curve was filed as active; the % refers to the signal ratio). As to conditions: CHO-K1 phospho-H2AX Ser139 HTRF, 3 h; series mostly up to 154 µM. The method, boiled down: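 Phospho-H2AX Ser139 measured by HTRF (ex 320 nm; em 665 and 620 nm) after 24 hr antibody incubation. Compounds, 15 concentrations, 0.76% DMSO, were applied to CHO-K1 cells for 3hr at 37C before lysis.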

Chain of Thyrotropin receptor (Homo sapiens) (P16473 whole entry, looked up): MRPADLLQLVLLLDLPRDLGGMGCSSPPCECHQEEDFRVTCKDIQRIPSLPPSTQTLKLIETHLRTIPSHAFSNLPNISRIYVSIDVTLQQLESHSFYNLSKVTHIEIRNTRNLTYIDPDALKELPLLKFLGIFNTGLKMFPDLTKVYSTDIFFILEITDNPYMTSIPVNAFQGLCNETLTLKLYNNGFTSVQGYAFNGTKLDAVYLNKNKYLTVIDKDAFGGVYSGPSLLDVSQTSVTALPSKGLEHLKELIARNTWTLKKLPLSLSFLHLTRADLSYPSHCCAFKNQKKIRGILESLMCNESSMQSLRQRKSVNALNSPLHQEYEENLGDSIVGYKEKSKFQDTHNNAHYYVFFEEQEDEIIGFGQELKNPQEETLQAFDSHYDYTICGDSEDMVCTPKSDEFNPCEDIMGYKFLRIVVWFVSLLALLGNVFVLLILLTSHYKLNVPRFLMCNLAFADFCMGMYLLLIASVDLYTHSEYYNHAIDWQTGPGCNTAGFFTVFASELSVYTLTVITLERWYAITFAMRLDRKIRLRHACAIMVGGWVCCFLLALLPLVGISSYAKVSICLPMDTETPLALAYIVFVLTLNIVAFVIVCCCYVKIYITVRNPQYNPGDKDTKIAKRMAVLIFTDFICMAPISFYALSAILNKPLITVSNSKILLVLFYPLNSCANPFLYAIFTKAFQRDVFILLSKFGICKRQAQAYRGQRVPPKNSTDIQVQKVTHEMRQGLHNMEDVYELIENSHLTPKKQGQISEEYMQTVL

Consider `CC(CCl)OC(C)CCl` (stereo unspecified), for which the Potency result in experiment [1], in experiment [2], in experiment [4], in experiment [6] and in experiment [7] was “inactive” throughout. The outcome in experiment [3] and in experiment [5] was inactive.

For the compound `OCCCO`, the Potency result in experiment [1], in experiment [2], in experiment [8] and in experiment [6] was “inactive” in each case. Also, the compound was called inactive in experiment [5].

Take `CO[C@@H]1COCC[C@@H]1N[C@@H]1CC[C@@](C(=O)N2CCc3ncc(C(F)(F)F)cc3C2)(C(C)C)C1`: the Potency entry in experiment [1], in experiment [2], in experiment [4] and in experiment [7] was “inactive” each time. Further, the result in experiment [3] and in experiment [5] was inactive. For the same compound, the Potency in experiment [6] was 15.4 µM (active).

In the case of `COc1ccc(CN(CCN(C)C)c2ncccn2)cc1`, the Potency entry in experiment [1], in experiment [8] and in experiment [7] was “inactive” in each case. Further, the outcome in experiment [3] was inactive.

Regarding `COC(=O)c1cc(Cl)ccc1[N+](=O)[O-]`, the Potency entry in experiment [1], in experiment [8], in experiment [4], in experiment [6] and in experiment [7] was “inactive” in each case. Moreover, the outcome in experiment [3] was inactive.

Take `O=C(C1CCCCC1)N1CC(=O)N2CCCc3ccccc3C2C1` (stereo unspecified): the Potency entry in experiment [1], in experiment [8], in experiment [4], in experiment [6] and in experiment [7] was “inactive” throughout. The result in experiment [3] and in experiment [5] was inactive.
